Experimental data as given in PMC4336329 (PLoS ONE, 2015).
Among all 310,000 compounds or so, about 2,200 (0.71%) showed an effect of 50% or more. The effect is printed as a negative number. Many of the other results were omitted from the sample, so strong results are more common in it than they were.

The compounds below were run against human ether-à-go-go-related gene (hERG) potassium channel (human, UniProt Q12809) (assay: primary screen, population patch clamp on CHO cells stably expressing hERG; higher = less effect of the substance).
Chain of human ether-à-go-go-related gene (hERG) potassium channel (Q12809 whole entry, looked up): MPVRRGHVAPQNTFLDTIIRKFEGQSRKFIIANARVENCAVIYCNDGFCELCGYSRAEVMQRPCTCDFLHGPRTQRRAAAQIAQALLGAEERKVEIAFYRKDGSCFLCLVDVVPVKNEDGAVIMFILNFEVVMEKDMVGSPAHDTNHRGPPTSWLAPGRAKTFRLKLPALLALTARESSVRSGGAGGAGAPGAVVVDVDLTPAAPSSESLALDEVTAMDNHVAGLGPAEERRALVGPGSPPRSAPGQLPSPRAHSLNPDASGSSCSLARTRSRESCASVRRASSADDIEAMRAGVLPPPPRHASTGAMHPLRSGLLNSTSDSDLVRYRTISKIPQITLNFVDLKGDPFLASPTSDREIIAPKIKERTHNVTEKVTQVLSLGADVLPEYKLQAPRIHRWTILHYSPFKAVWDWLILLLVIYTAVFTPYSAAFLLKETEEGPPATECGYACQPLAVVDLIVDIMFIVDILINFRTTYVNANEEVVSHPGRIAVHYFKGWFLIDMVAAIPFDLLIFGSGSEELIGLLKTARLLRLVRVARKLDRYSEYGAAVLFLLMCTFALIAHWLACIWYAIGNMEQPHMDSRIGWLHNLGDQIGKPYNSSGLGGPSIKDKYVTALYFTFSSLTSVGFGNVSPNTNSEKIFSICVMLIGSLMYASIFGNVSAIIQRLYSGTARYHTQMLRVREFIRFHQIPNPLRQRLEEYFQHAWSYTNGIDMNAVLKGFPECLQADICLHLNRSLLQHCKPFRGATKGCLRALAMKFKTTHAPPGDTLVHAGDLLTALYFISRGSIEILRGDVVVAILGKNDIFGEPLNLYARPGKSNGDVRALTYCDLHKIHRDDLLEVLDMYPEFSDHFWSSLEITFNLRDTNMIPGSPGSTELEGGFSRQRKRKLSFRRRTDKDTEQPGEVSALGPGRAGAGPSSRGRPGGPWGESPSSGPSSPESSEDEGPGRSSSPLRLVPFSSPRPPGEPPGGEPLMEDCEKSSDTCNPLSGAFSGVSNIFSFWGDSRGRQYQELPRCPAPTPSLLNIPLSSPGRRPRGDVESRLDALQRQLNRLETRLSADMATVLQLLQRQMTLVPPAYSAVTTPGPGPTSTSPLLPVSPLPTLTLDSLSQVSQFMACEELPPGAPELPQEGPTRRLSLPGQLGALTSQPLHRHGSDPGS

SMILES	hERG current change (%, negative = inhibition) at 1uM
CCOC(=O)c1ccc(NC(=S)N(Cc2cccnc2)Cc2ccco2)cc1	7.3%
CC(=O)Oc1ccc(/C=C(\NC(=O)c2ccco2)C(=O)NCc2ccccc2)cc1	-58.9%
CCN1CCN(CCNC(=O)C2CCCN(Cc3nc(-c4cccc(Cl)c4)oc3C)C2)CC1 (stereo not drawn)	3.86%
O=C(COc1ccc([N+](=O)[O-])cc1)N1CCc2ccccc2C1	-15%
COC(=O)CSC(C(=O)Nc1ccc(C)c(C)c1)c1ccccc1 (stereo not drawn)	-4.33%
COCCn1nnnc1C(c1ccccc1OC)N1CCN(c2ccccc2)CC1.Cl (stereo not drawn)	6.17%
CCCCCN=Cc1c(C)[nH]n(-c2nc3ccccc3s2)c1=O	-16.9%
O=C(Nc1ccccc1N1CCOCC1)c1cccc([N+](=O)[O-])c1	2.37%
Cc1ccc(Cl)cc1N1CCN(S(=O)(=O)c2cnc[nH]2)CC1	1.64%
O=C(O)C(=O)O.O=[N+]([O-])c1cccc(OCCCN2CCC(Cc3ccccc3)CC2)c1	-82.9%
CCCNC(=O)C1(CC2CC(c3ccccc3)=NO2)CCN(C(=O)CCCCCBr)CC1 (stereo not drawn)	-5.35%
O=Cc1cn(Cc2ccc(F)cc2)c2ccccc12	14.4%
Cc1ccc(Nc2nc(Cl)nc(NC(C)(C)C)n2)cc1	11.9%
CCCCN(C)CCN1C(=O)C2C(C(=O)Nc3ccc(Cl)cc3)C3C=CC2(O3)C1C(=O)NC1CCCCC1 (stereo not drawn)	-60.5%
O=c1[nH]c2ccccc2n1C1CCN(CCCC(c2ccc(F)cc2)c2ccc(F)cc2)CC1	-76.5%
CCOc1ccc(/C=N/N2C(C)CCCC2C)cc1 (stereo not drawn)	12%
CCOC(=O)C1=C(Cn2cnc3ccccc32)NC(=O)NC1c1cc(C)ccc1C (stereo not drawn)	12.2%
CCOc1ccc(C(=O)NC(=S)Nc2ccccc2N2CCCCC2)cc1[N+](=O)[O-]	8.22%
O=C1C2=C(SCCS2)C(=O)N1c1ccccc1	20.6%
Br.CCCCCCCCn1c2c(c(=N)c3c1CCC3)CCCC2	-84.6%
COc1ccccc1C(=O)Nc1ccnn1C1CCN(CCCC2CCCC2)CC1	-93.2%
O=C(Cn1cccc1C(=O)c1ccccc1)NCCCN1CCc2ccccc2C1	-41.7%
O=[N+]([O-])c1ccc(-c2nc(Nc3ccc(O)cc3)c3ccccc3n2)cc1	13%

SMILES	hERG current change (%, negative = inhibition) at 1uM
O=C(NCCCn1ccnc1)/C(=C\c1ccc(Br)cc1)NC(=O)c1ccccc1F	-81.5%
COCCNc1c2c(nc3c(-c4ccccc4)c(C)nn13)CCCC2	5.77%
C/C(=N\O)c1ccc2c(c1)CC(C)O2 (stereo not drawn)	13.6%
CC1CCN(CCCNC(=O)c2cc3sccc3n2C)CC1	-23.6%
Cc1ccc(Cn2c(N3CCCCCC3)nc3c2c(=O)[nH]c(=O)n3C)cc1	2.45%
Cc1cccc(C)c1NC(=S)NCc1ccncc1	16%
COc1ccc(NC(=O)CSc2nc3ccccc3c(=O)n2CCCN2CCOCC2)c(OC)c1	1.25%
Cc1ccc(C(=O)N/C(=C/c2ccco2)C(=O)N2CCOCC2)cc1	8.19%
CCCCn1c(NC(=O)c2ccc(Br)o2)c(C(=O)OCC)c2nc3ccccc3nc21	-17.9%
N=C(N)Cc1ccccc1Sc1ccccc1.O=C(O)/C=C\C(=O)O	5.87%
CN(CC(=O)Nc1cccc(S(=O)(=O)NC2=NCCCCC2)c1)Cc1ccc(C(C)(C)C)cc1.O=C(O)C(=O)O	12.9%
CN1CCN(c2nc(-c3ccc(Cl)c(Cl)c3)nc3ccccc23)CC1	9.87%
CCOc1ccccc1OCCOCCN1CC(C)OC(C)C1 (stereo not drawn)	2.22%
Cc1cc(Nc2cccc([N+](=O)[O-])c2)c2cccc(C)c2n1.Cl	-73.5%
CN1C2C=C(N(CCc3ccccc3)C(=O)c3ccc(Cl)cc3)CC1CC2.Cl (stereo not drawn)	-19.7%
c1ccc(CN2CCC(Nc3nc(-c4cccs4)nc4ccccc34)CC2)cc1	10.5%
CC1(c2nnc(-c3ccncc3)o2)CC(c2ccccc2)=NO1 (stereo not drawn)	16.4%
Brc1ccc(C=Nc2ccc(Nc3ccccc3)cc2)s1	14.7%
COc1ccc(C(=O)NC2CC2)cc1OC1CCN(C(C)CSC)CC1 (stereo not drawn)	-54.2%
COc1cccc(NC(=O)c2cc3c(=O)n4ccccc4nc3n(CC(C)C)c2=N)c1	-87.5%
Cn1c(CCN2CCOCC2)nc2cc(NS(=O)(=O)c3ccccc3)ccc21	6.09%
COC(=O)c1cc(Br)c(=O)n(-c2ccc(F)cc2)c1	-70.1%
O=[N+]([O-])c1ccc(OCCCCCN2CCOCC2)cc1	-24.9%

SMILES	hERG current change (%, negative = inhibition) at 1uM
CCOC(=O)C1(Cc2ccccc2)CCN(Cc2cccn2-c2nccs2)CC1	-69.8%
COc1ccc(C2=NOC(C(=O)NCc3cccs3)C2)cc1 (stereo not drawn)	21.3%
Cc1cc(C)nc(/N=C(\N)Nc2ccc(OCc3ccccc3)cc2)n1	-28.8%
COCC(C)n1c(C)cc(C(=O)CSc2nnnn2C2CCCC2)c1C (stereo not drawn)	5.12%
CCOc1ccc(N(CC(=O)OC)S(=O)(=O)c2ccc(OC)c(OC)c2)cc1	-0.463%
Cl.O=C(c1ccco1)N1CCN(CCOc2ccc(F)cc2)CC1	-0.809%
CN(C)CCN(Cc1ccccc1)c1ccccn1.Cl	-19.1%
O=C(CSc1nc(C(F)(F)F)cc(=O)[nH]1)N1CCCCCC1	5.27%
CCCCCC(=O)Nc1cccc(-c2nc3ncccc3o2)c1	0.93%
CCOC(=O)CC1(NC(=O)c2cc(COc3cccc(OC)c3)on2)CCCCC1	10.3%
CN1CCN(CC(=O)Nc2cccc([N+](=O)[O-])c2)CC1	5.95%
CCN1CCN(c2nc(Nc3cccc(C)c3)nc(N)c2[N+](=O)[O-])CC1	-36.9%
O=C(Nc1ccnn1C1CCN(Cc2cccnc2)CC1)c1ccccc1Cl	-11.5%
Nc1nc(CN2CCCCCC2)nc(Nc2ccccc2)n1	-31.9%
COc1ccc(CN2CCCC(CNC(=O)c3ccc(F)cc3)C2)c(C)c1C (stereo not drawn)	-46.2%
CCN1CCN(CC(=O)Nc2cc(C(F)(F)F)ccc2OCCOC)CC1.O=C(O)C(=O)O	-70.9%
C[C@H](OC(=O)n1ccnc1)[C@@H]1O[C@@]2(C)CCC[C@@H]1O2	15.1%
Cc1cc(N2CCN(Cc3nc(-c4ccc(F)cc4)oc3C)CC2)cc(C)n1	-27.2%
Cc1ccc(OCCNC(=O)CNC(=O)c2ccc(C)c(C)c2)cc1	4.24%
c1ccc([C@H]2CN3C(=N2)Sc2ccccc23)cc1	11%
Cc1ccc(Oc2cc(C#N)c(C#N)cc2-n2nnc3ccccc32)cc1C	7.63%
O=C(CCS(=O)(=O)c1ccc2c(c1)NC(=O)CS2)NCCc1ccc(Cl)cc1	10%
O=C(c1ccco1)N1CCN(c2ncnc3c2[nH]c2ccc(Cl)cc23)CC1	-70.1%

SMILES	hERG current change (%, negative = inhibition) at 1uM
O=C(CP(=O)(c1ccccc1)c1ccccc1)N1CCCCC1	6.28%
COc1ccc(C(=O)C(OC(=O)c2ccccc2)c2ccccc2)cc1 (stereo not drawn)	2.14%
COC/C=C/C1=CC2=CC(=O)C(C)(OC(=O)c3cnc4ccccc4n3)C(=O)C2=CN1C1CCCCC1 (stereo not drawn)	9.88%
Cc1noc(C)c1CSCC(=O)N1CCN(c2ccc([N+](=O)[O-])cc2)CC1	-83.4%
Cn1c(-c2ccccc2)cnc1NCc1ccc(-c2ccccc2)cc1.O=C(O)C(=O)O	11%
CC(=O)N=c1c(C#N)cc2c(=O)n3cccc(C)c3nc2n1CCCOC(C)C	-13.3%
COc1ccccc1N/C(N)=N/c1nc(C)cc(C)n1	-2.38%
O=C(c1ccco1)N1CCN(C(=O)C2CC(c3ccccc3F)=NO2)CC1 (stereo not drawn)	3.75%
Cc1cc(=O)n(C)c(=O)n1CCCCCCOc1ccc([N+](=O)[O-])cc1	-11.1%
CCCCCC(=O)Nc1cc(N(C)C)nc2ccccc12	-77.9%
CC(=O)Nc1ccc(S(=O)(=O)N2CCN(S(=O)(=O)c3ccccc3)CC2)cc1	10.1%
COc1ccc(CN2CCN(Cc3cc(=O)oc4cc(C)ccc34)CC2)c(OC)c1OC	-87.6%
NS(=O)(=O)c1ccc(CCNC(=O)CNC(=O)c2ccccc2F)cc1	11.3%
CC(C1CC1)N(Cc1ccccc1)C(=S)Nc1ccccc1Cl (stereo not drawn)	3.13%
CSc1nnc(Cc2sc(-c3ccccc3)nc2-c2ccccc2)o1	12.1%
CNC(=O)Cn1ncc2c3ccccc3n(C)c2c1=O	13.1%
COc1ccc2[nH]cc(C(O)CN3CCN(c4ccccc4F)CC3)c2c1 (stereo not drawn)	8.35%
COc1ccc2cc(C(=O)N3CCCCCC3)sc(=O)c2c1OC	1.33%
COC(=O)c1ccc(CN2CCCC(C(=O)c3cc(F)ccc3OC)C2)cc1 (stereo not drawn)	-8.3%
CN(C)C=O.Cc1cccc(-n2nnnc2SCC(=O)N(CC(C)C)c2c(N)n(CC(C)C)c(=O)[nH]c2=O)c1	4.9%
CCN(C(=O)C1CC1)C1CCS(=O)(=O)C1 (stereo not drawn)	9.67%
